High-throughput results: PubChem, several laboratories
Rows were chosen to be rich in hits. Some 2.8% of all compounds tested hit in one or more screens of this group.
GASC-1 inh – inhibitors of GASC-1 histone demethylase, primary screen, biochemical, fluorescence, DELFIA europium; GST-JMJD2C(1-420) H3K9me3 demethylation; 330,000 tested, 0.069% active; inhibition, % at 2.35 µM; Lysine-specific demethylase 4C (Homo sapiens), Q9H3R0;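 active = more than half of a compound's replicate wells show inhibition beyond 50%, single wells judged on their own value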;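 note: signal counts dimethyl H3K9 product captured on neutravidin plate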
PP1 counter – PP1-alpha phosphatase inhibitors, primary screen, counter-screen for PP5 inhibitor project, biochemical, fluorescence, OMFP substrate, single point. Serine/threonine-protein phosphatase PP1-alpha catalytic subunit (Homo sapiens), P62136. purified PP1alpha. inhibition, % at 6.7 µM. 320,000 tested, 0.9% active;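 active = inhibition above the mean inhibition of all tested compounds plus 3 SD, computed separately for each screening campaign, cut at about 15% in these data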
PG9 binder – binders of HIV-1 gp120 antibody PG9, primary screen, biochemical, TR-FRET. 360,000 tested, 0.43% active. TR-FRET gp120-PG9 antibody binding. inhibition, % at 6.7 µM; in the data active = inhibition above about 8.5%
Rev-erbA mod – modulators of Rev-erb alpha DNA binding, primary screen, biochemical, FITC-DNA, fluorescence polarization, uHTS | AID 1259318, 2017 | Rev-erbα–FITC-DNA binding, 90 min | activity, % at 10 µM | Nuclear receptor subfamily 1 group D member 1 (Homo sapiens), P20393 | 370,000 tested, 0.79% active;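 active = activity above about 14%, limit read from the data; passing the limit was not always enough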
PP5 inh – PP5 phosphatase inhibitors, primary screen, biochemical, fluorescence. Serine/threonine-protein phosphatase 5 (Homo sapiens), P53041. inhibition, % at 6.7 µM. purified PP5c, OMFP substrate fluorescence. AID 1987, 2009. 320,000 tested, 0.18% active;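 active = inhibition above the campaign's mean inhibition across all tested compounds plus 3 SD, cut at about 9.5% in these data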
Target sequence (P53041 whole entry, looked up): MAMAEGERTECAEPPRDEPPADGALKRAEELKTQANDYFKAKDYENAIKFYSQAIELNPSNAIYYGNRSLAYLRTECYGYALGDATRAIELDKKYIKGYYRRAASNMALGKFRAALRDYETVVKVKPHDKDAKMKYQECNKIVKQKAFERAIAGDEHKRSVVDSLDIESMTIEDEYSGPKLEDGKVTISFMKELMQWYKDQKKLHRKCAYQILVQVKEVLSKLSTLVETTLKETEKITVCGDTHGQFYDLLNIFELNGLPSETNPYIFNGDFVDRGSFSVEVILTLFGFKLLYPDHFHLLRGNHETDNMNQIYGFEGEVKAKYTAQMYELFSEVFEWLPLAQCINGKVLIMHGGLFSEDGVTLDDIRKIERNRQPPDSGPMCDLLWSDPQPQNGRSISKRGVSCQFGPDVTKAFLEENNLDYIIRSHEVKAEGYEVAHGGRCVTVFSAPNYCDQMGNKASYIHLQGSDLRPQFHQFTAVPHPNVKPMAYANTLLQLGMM
proKLK7 act – proKLK7 zymogen activators, primary screen, biochemical, fluorescence intensity; 370,000 tested, 0.9% active; AID 652039, 2013; activation, % at 7 µM; purified proKLK7, EDANS-DABCYL substrate fluorescence; 100% is mature enzyme control, 0% vehicle;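 active = activation above the mean of all tested compounds plus 3 SD, computed per campaign excluding outliers beyond control limits, cut at about 13% in these data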
PG9 binder conf – binders of anti-gp120 antibody PG9, confirmation, biochemical, TR-FRET. 1,500 tested, 90% active. inhibition, % at 6.7 µM. TR-FRET PG9 antibody binding. shares compounds with PG9 binder. AID 651571, 2012; in the data active = inhibition above about 9%
PGV04 Ab binding – binders of control antibody PGV04, counter-screen for PG9 antibody binder project, biochemical, TR-FRET, distinct HIV envelope site. shares compounds with PG9 binder. TR-FRET PGV04 antibody-gp120 binding. inhibition, % at 6.7 µM. 1,500 tested, 95% active; in the data active = inhibition above about 9.5%
PG9 binder DR – small-molecule binders of antibody PG9, dose response, biochemical, TR-FRET, HIV-1 gp120 antibody | shares compounds with PG9 binder | TR-FRET PG9 antibody-gp120 binding inhibition | IC50, µM | 95 tested, under 10 active; in the data active = IC50 below about 10 µM
PGV04 DR counter – binders of control antibody PGV04, dose response, counter-screen for PG9 antibody binder project, biochemical, TR-FRET, distinct HIV envelope site; 95 tested, 20% active; IC50, µM; TR-FRET binding to control antibody PGV04; shares compounds with PG9 binder
PG126 DR counter – binders of control antibody PG126, dose response, counter-screen for PG9 antibody binder project, biochemical, TR-FRET, distinct HIV envelope site. shares compounds with PG9 binder. TR-FRET binding to antibody PG126, counterscreen. IC50, µM. 95 tested, 20% active
Rev-erbA confirm – modulators of Rev-erb alpha DNA binding, confirmation, biochemical, FITC-DNA, fluorescence polarization, single point. AID 1259319, 2017. activation, % at 25 µM. shares compounds with Rev-erbA mod. 3,000 tested, 61% active. 90 min;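 active = activation at or above a set limit, or at least 3 SD above the negative control mean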
RORg DNA counter – modulation of RORgamma DNA binding, dose response, counter-screen for Rev-erb alpha modulator project, biochemical, fluorescence polarization, FITC-DNA | AID 1259320, 2017 | IC50, µM | 910 tested, 8% active | purified RORgamma protein-FITC-DNA binding | shares compounds with Rev-erbA mod;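 active = Compounds whose fitted half-maximal concentration for disrupting protein-DNA binding is below 10 micromolar; the record names Rev-erb in its text, so the target is in doubt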
A number is an active result; – = inactive; ? = inconclusive; · = no result shown. Cut-off read from the data, not from the text of the source, unless noted: active = IC50 below about 9 µM; inactive = the rest.

SMILES | GASC-1 inh | PP1 counter | PG9 binder | Rev-erbA mod | PP5 inh | proKLK7 act | PG9 binder conf | PGV04 Ab binding | Rev-erbA confirm | others
CCC(=O)c1cn(CC(=O)Nc2ccccc2Cl)c2ccccc12 | – | – | 11 | 80 | – | – | 14 | 15 | 44 | RORg DNA counter=–
CCOc1cc2c(C#N)c(N(CC)CC)nc(N)c2c(N)n1 | – | – | – | – | – | – | · | · | ·
COc1ccc(-n2cnnc2SCC(=O)Nc2cccnc2Cl)cc1 | – | – | – | – | – | – | · | · | ·
COc1ccc(C(=O)Nc2ccc(NC(=O)c3cc(OC)c(OC)c(OC)c3)cn2)cc1 | – | – | 20 | 20 | – | – | 15 | 20 | –
O=C(CCn1nnc2ccccc21)Nc1nnc(-c2ccccc2F)s1 | – | 17 | 13 | 28 | – | – | 23 | 38 | –
CCOC(=O)c1sc(C)c2c1NC(c1ccc(N(C)C)cc1)NC2=O (stereo not drawn) | – | – | – | – | – | – | · | · | ·
Cc1ccc(-c2cc(-c3ccccc3Cl)c(C#N)c(N)n2)o1 | – | – | – | – | – | – | · | · | ·
O=C(CSc1ncccc1-c1nc2ccccc2[nH]1)N1CCc2ccccc21 | – | – | 14 | 28 | – | – | 21 | 33 | 25
Cn1c2c(c(=O)n(C)c1=O)C(C(F)(F)F)(C(F)(F)F)N=C(c1ccccc1Cl)N2 | ? | – | – | – | – | – | · | · | ·
CC(=NNc1cc(C)c2cc(C)ccc2n1)c1ccccn1 | · | · | – | – | · | – | · | · | ·
CC(=O)N1CCc2cc(S(=O)(=O)NCCC(=O)NCc3ccc(Cl)cc3)ccc21 | · | · | · | – | · | – | · | · | ·
COc1ccc(-c2nc3ccc(C)cn3c2Cc2ccccc2C(F)(F)F)cc1OC | · | · | – | – | · | – | · | · | ·
O=C(CCCn1c(=S)[nH]c2cc3c(cc2c1=O)OCO3)NCc1ccccc1Cl | – | – | 19 | 50 | – | – | 21 | 21 | 33 | PG9 binder DR=–;PGV04 DR counter=–;PG126 DR counter=–;RORg DNA counter=–
O=c1[nH]c(/C=C/c2cccc3ccccc23)nc2ccccc12 | – | – | 33 | 60 | – | – | 45 | 46 | 25
